± gives the standard deviation.
What was measured:
[1] = tested on: MILI (PIWIL2) piRISC loaded with L1MC piRNA (26 nt); assay: pre-steady-state target cleavage rate (min^-1); guide: L1MC piRNA 5'p-UAACUAAAUACUAUGCAAGCUGUAGG; higher = faster piRNA-guided slicing of the target;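 further: 1 nM active piRISC with 0.1 nM target library at 33 °C single turnover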
Outline: (§1)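 The pre-steady-state cleavage rate was derived from a burst-and-steady-state fit of Cleave-'n-Seq data. For these assays, 1 nM active affinity-purified piRISC loaded with a single synthetic guide was mixed with […] a transcribed, DNA-blocked target RNA library in HEPES–potassium acetate buffer at 33 °C, with or without 500 nM GTSF1 partner protein, for 0–8 or 0–960 min. Sequencing counts of uncleaved targets were normalised to depth and to weakly complementary targets, and k3 was capped at 0.0001 min^-1 after three trials were pooled.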

[2] = tested on: EfPiwi piRISC loaded with L1MC piRNA (26 nt); assay: pre-steady-state target cleavage rate (min^-1); auxiliary factor: 500 nM Ephydatia muelleri Gtsf1; guide: L1MC piRNA 5'p-UAACUAAAUACUAUGCAAGCUGUAGG; MIWI and MILI are mouse PIWI proteins and EfPiwi is from a freshwater sponge; tags in brackets are library labels; higher = faster piRNA-guided slicing of the target
Outline: as §1

[3] = auxiliary factor: 500 nM mouse GTSF1
[4] = auxiliary factor: none (no GTSF1)

Sequence	pre-steady-state target cleavage rate [1, 3]	pre-steady-state target cleavage rate [1, 4]	pre-steady-state target cleavage rate [2]
UCCUCGUACAGCUUGCAUACUAUUUAGUUA	0.0786 ± 0.011	0.00274 ± 0.0022	0.0224 ± 0.0069
UCCUCCUACAGCUUGCAUAGUAGUUAGUUA	0.192 ± 0.026	0.00325 ± 0.0032	0.00786 ± 0.0026
UCCUGGAACAGCUUGUAUAGUAUUUAGUUA	0.323 ± 0.017	0.00685 ± 0.0022	0.0686 ± 0.013
UCCUGCUACAGCUUGGCAUAGUAUUUAGUUA	0.307 ± 0.051	0.00405 ± 0.0027	0.00928 ± 0.0031
UCCUGCUACAGCUUGCAUAGUAUUUAUGUUA	0.182 ± 0.023	0.00699 ± 0.0022	0.00419 ± 0.0019
UCCUGCUUCACCUUGCAUAGUAUUUAGUUA	0.228 ± 0.027	0.00696 ± 0.0025	0.0076 ± 0.0034
UCCUGGAUCCAGCUUGCAUAGUAUUUAGUUA	0.3 ± 0.017	0.00437 ± 0.003	0.126 ± 0.022
UCCUGGAUGUGCUAUGCAUAGUAUUUAGUUA	0.141 ± 0.018	0.0069 ± 0.0024	0.0103 ± 0.0036
UCCUGGAACAUGCUUGCAUAGUAUUUAGUUA	0.184 ± 0.011	0.00694 ± 0.0023	0.0178 ± 0.0057
UCCUGGUACAGUUGCAUAGUAUUUAGUUA	0.227 ± 0.023	0.0115 ± 0.003	0.0124 ± 0.0051
UCCUGGUAGUGCUUGCAUAGUAUUUAGUUA	0.184 ± 0.018	0.00947 ± 0.0025	0.0152 ± 0.0047
UCCUGCUACAGCUUGCAUAGUAUUUAGUUG [g2:g25:cont:t1G]	0.145 ± 0.013	0.0083 ± 0.0024	0.00685 ± 0.0019
UCCUGCUACAGCUUGCAUUAGUAUUUAGUUA	0.017 ± 0.007	–	0.00378 ± 0.003
UCCUCCUACAGGAUGCAUAGUAUUUACAAA	0.0521 ± 0.011	–	0.0028 ± 0.0027
UCCUGGAUGAGCUUGCAUAGUAAUUAGUAA	0.219 ± 0.042	–	0.00197 ± 0.0019
UCCUCCUACAGCUUGCAUUGUAUUUACAAA	0.0269 ± 0.0098	–	0.00314 ± 0.003
UCCUGCUACAGCUUGCAUAGUUUUUACAAA	0.0689 ± 0.019	–	0.00339 ± 0.0026
UCCUGCUACAGCUUGCAUAGUAUUUUCUAA	0.0874 ± 0.021	–	0.00646 ± 0.0026
UCCUCCUACAGCUAGCAUAGUAUUUUGUUA	0.151 ± 0.019	–	0.0077 ± 0.0035

Source: the supplement of paper PMC10338343
